Experiment [1] in a line: NCI Yeast Anticancer Drug Screen. Data for the rad50 strain (AID 155).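 Further: 0% = growth of vehicle-only cultures of the same strain.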 The note with it: S. cerevisiae rad50 strain growth inhibition, active compounds read high. The method, boiled down:
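Cells are treated with compound, grown, and their growth is then scored against vehicle-only cultures of the same repair-deficient yeast strain.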

Experiment [2] can be described thus: NCI Yeast Anticancer Drug Screen. Data for the mec2-1 strain (AID 157). Particulars: S. cerevisiae mec2-1 strain, active compounds read high. The procedure, abridged: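 Growth inhibition is read against vehicle-treated controls after compound exposure of the mec2-1 yeast strain, which is defective in DNA damage repair or cell cycle control.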
Experiment [3] in a line: NCI Yeast Anticancer Drug Screen. Data for the sgs1 mgt1 strain (AID 161).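 Further: 0% = growth of cultures given vehicle only.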 The note with it: S. cerevisiae sgs1 mgt1 strain, active compounds read high. The procedure, abridged:
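Compounds are added to genetically altered yeast, and growth is compared with cultures given vehicle alone to give percent inhibition.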

Experiment [4] in a line: NCI Yeast Anticancer Drug Screen. Data for the cln2 rad14 strain (AID 165).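 Further: 0% = growth equal to vehicle treated cultures.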 Particulars: S. cerevisiae cln2 rad14 strain, active compounds read high. The method, boiled down:
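Growth inhibition, relative to vehicle-treated controls, is the read-out. The test organism is a yeast strain with defined genetic alterations, cln2 rad14.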

Experiment [5] in a line: NCI Yeast Anticancer Drug Screen. Data for the bub3 strain (AID 167). Particulars: S. cerevisiae bub3 mutant strain, active compounds read high. The procedure, abridged:
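Part of a panel of yeast mutants defective in DNA damage repair or cell cycle regulation. Each strain is grown with compound, and inhibition is calculated relative to solvent-treated cultures.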

The nature of experiment [6]: NCI Yeast Anticancer Drug Screen. Data for the mlh1 rad18 strain (AID 175). Particulars: S. cerevisiae mlh1 rad18 strain growth inhibition, active compounds read high. The procedure, abridged:
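Cells of a genetically altered yeast strain, deficient in DNA damage repair, were treated with compound. Their growth was then compared with that of vehicle-treated cultures to give inhibition.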

Setting [7] is: at 5.0 µM (retest, dose inferred, filed as 0.5).
[8] abbreviates: at 50.0 µM (retest, dose inferred, filed as 5.0).

The results in this text go back to PubChem BioAssay (NCI).

This is part of a sample that, as a whole, favours compounds with a hit. Of some 79,000 tested, about 15% had one in any assay. A number with no mark means an inactive call. Calls of active or inactive are those of the source. No stated cut-off is given here; in the data, active means growth inhibition above about 70%; inactive means the rest.

As to `NS(=O)(=O)CCl.[Hg]`, the growth inhibition in experiment [1] (setting [7]) is 13%; in experiment [1] (setting [8]), 99% (active); in experiment [2] (setting [7]) it was 17%; in experiment [2] (setting [8]), 100% (active); in experiment [3] (setting [7]), 15%; in experiment [3] (setting [8]), 100% (active). Moreover, the growth inhibition in experiment [4] (setting [7]) was 3%; in experiment [4] (setting [8]), 98% (active); in experiment [5] (setting [7]), 2%; in experiment [5] (setting [8]), 99% (active); in experiment [6] (setting [7]), -16%; in experiment [6] (setting [8]), 93% (active).

As for `C[C](=O)[Hg][O]c1ccc(N=Cc2ccccc2O)cc1`, the growth inhibition in experiment [1] (setting [7]) is 99% (active); in experiment [1] (setting [8]) it was 99% (active); in experiment [2] (setting [7]) it was 100% (active); in experiment [2] (setting [8]), 100% (active); in experiment [3] (setting [7]), 100% (active); in experiment [3] (setting [8]), 100% (active). The growth inhibition was 99% (active) in experiment [4] (setting [7]); 99% (active) in experiment [4] (setting [8]); 100% (active) in experiment [5] (setting [7]); 99% (active) in experiment [5] (setting [8]); 99% (active) in experiment [6] (setting [7]); 99% (active) in experiment [6] (setting [8]).

Turning to `CCC1CC[N-]CC1.CCC1CC[N-]CC1.N#C[S-].N#C[S-].[Cd]`, the growth inhibition in experiment [1] (setting [7]) is 26%; in experiment [1] (setting [8]), 85% (active); in experiment [2] (setting [7]), 16%; in experiment [2] (setting [8]), 56%; in experiment [3] (setting [7]), 11%; in experiment [3] (setting [8]) it was 71% (active). Further, the growth inhibition in experiment [4] (setting [7]) is 4%; in experiment [4] (setting [8]) it was 54%; in experiment [5] (setting [7]), 5%; in experiment [5] (setting [8]) it was 42%; in experiment [6] (setting [7]), -16%; in experiment [6] (setting [8]), 57%.

For `COc1ccc(/C=C/[N+](=O)[O-])cc1`, the growth inhibition is 71% (active) in experiment [1] (setting [7]); 99% (active) in experiment [1] (setting [8]); 27% in experiment [2] (setting [7]); 100% (active) in experiment [2] (setting [8]); 65% in experiment [3] (setting [7]); 100% (active) in experiment [3] (setting [8]). The growth inhibition in experiment [4] (setting [7]) is 11%; in experiment [4] (setting [8]) it was 99% (active); in experiment [5] (setting [7]), 14%; in experiment [5] (setting [8]), 99% (active); in experiment [6] (setting [7]), -11%; in experiment [6] (setting [8]) it was 99% (active).

Regarding `O=C1C=C(N2CC2)C(=O)C=C1N1CC1`, the growth inhibition in experiment [1] (setting [7]) was 91% (active); in experiment [1] (setting [8]), 98% (active); in experiment [2] (setting [7]), 90% (active); in experiment [2] (setting [8]) it was 99% (active); in experiment [3] (setting [7]), 27%; in experiment [3] (setting [8]) it was 41%. In addition, the growth inhibition in experiment [3] (at 50.0 µM) was 88% (active); in experiment [4] (setting [7]), 24%; in experiment [4] (setting [8]) it was 25%; in experiment [4] (at 50.0 µM), 89.2% (active); in experiment [5] (setting [7]) it was 20%; in experiment [5] (setting [8]), 55%. Besides, the growth inhibition was 87.7% (active) in experiment [5] (at 50.0 µM), 94% (active) in experiment [6] (setting [7]) and 97% (active) in experiment [6] (setting [8]).

For `O=C(CBr)c1ccncc1`, the growth inhibition is 99% (active) in experiment [1] (setting [7]); 99% (active) in experiment [1] (setting [8]); 100% (active) in experiment [2] (setting [7]); 100% (active) in experiment [2] (setting [8]); 100% (active) in experiment [3] (setting [7]); 99% (active) in experiment [3] (setting [8]). The growth inhibition in experiment [4] (setting [7]) was 99% (active); in experiment [4] (setting [8]) it was 99% (active); in experiment [5] (setting [7]), 100% (active); in experiment [5] (setting [8]), 99% (active); in experiment [6] (setting [7]), 95% (active); in experiment [6] (setting [8]), 98% (active).

Consider `[Cl][Sn]([c]1ccccc1)([c]1ccccc1)[c]1ccccc1`, for which the growth inhibition is 99% (active) in experiment [1] (setting [7]); 98% (active) in experiment [1] (setting [8]); 99% (active) in experiment [2] (setting [7]); 99% (active) in experiment [2] (setting [8]); 100% (active) in experiment [3] (setting [7]); 99% (active) in experiment [3] (setting [8]). Moreover, the growth inhibition in experiment [4] (setting [7]) is 99% (active); in experiment [4] (setting [8]), 99% (active); in experiment [5] (setting [7]), 100% (active); in experiment [5] (setting [8]) it was 99% (active); in experiment [6] (setting [7]), 99% (active); in experiment [6] (setting [8]), 98% (active).

Turning to `CCC1(O)C(=O)OCc2c1cc1n(c2=O)Cc2cc3ccc(C=O)cc3nc2-1` (stereo not given), the growth inhibition in experiment [1] (at 50.0 µM) was 39.5%; in experiment [2] (at 50.0 µM), 19%; in experiment [3] (at 50.0 µM), -17.5%; in experiment [4] (at 50.0 µM) it was 2.3%; in experiment [5] (at 50.0 µM) it was -24.7%.

With `CCC(CC)COC(=O)CI`, the growth inhibition was 33% in experiment [1] (setting [7]); 97% (active) in experiment [1] (setting [8]); 19% in experiment [2] (setting [7]); 79% (active) in experiment [2] (setting [8]); 28% in experiment [3] (setting [7]); 99% (active) in experiment [3] (setting [8]). Also, the growth inhibition was 15% in experiment [4] (setting [7]); 40% in experiment [4] (setting [8]); 50% in experiment [5] (setting [7]); 86% (active) in experiment [5] (setting [8]); -20% in experiment [6] (setting [7]); 87% (active) in experiment [6] (setting [8]).

Regarding `CCCCCCCNC(=O)CI`, the growth inhibition in experiment [1] (setting [7]) was 42%; in experiment [1] (setting [8]) it was 99% (active); in experiment [2] (setting [7]), 13%; in experiment [2] (setting [8]), 100% (active); in experiment [3] (setting [7]), 33%; in experiment [3] (setting [8]), 100% (active). Besides, the growth inhibition in experiment [4] (setting [7]) was 9%; in experiment [4] (setting [8]) it was 94% (active); in experiment [5] (setting [7]), 52%; in experiment [5] (setting [8]), 100% (active); in experiment [6] (setting [7]), 23%; in experiment [6] (setting [8]), 99% (active).

With `CCCC1CC[N-]CC1.CCCC1CC[N-]CC1.N#C[S-].N#C[S-].[Cd]`, the growth inhibition is 31% in experiment [1] (setting [7]); 86% (active) in experiment [1] (setting [8]); 10% in experiment [2] (setting [7]); 59% in experiment [2] (setting [8]); 10% in experiment [3] (setting [7]); 76% (active) in experiment [3] (setting [8]). For the same molecule, the growth inhibition in experiment [4] (setting [7]) is 9%; in experiment [4] (setting [8]), 65%; in experiment [5] (setting [7]), 8%; in experiment [5] (setting [8]), 56%; in experiment [6] (setting [7]), -14%; in experiment [6] (setting [8]), 46%.

Consider `C[C@H]1CC[C@@]2(NC1)O[C@H]1C[C@H]3[C@@H]4CC[C@H]5C[C@@H](O)CC[C@]5(C)[C@H]4CC[C@]3(C)[C@H]1[C@@H]2C`, for which the growth inhibition in experiment [1] (setting [7]) is 42%; in experiment [1] (setting [8]), 96% (active); in experiment [1] (at 50.0 µM) it was 92.2% (active); in experiment [3] (setting [7]), 66%; in experiment [3] (setting [8]) it was 99% (active); in experiment [3] (at 50.0 µM) it was 93.5% (active). Moreover, the growth inhibition is 54% in experiment [4] (setting [7]); 98% (active) in experiment [4] (setting [8]); 91.5% (active) in experiment [4] (at 50.0 µM); 64% in experiment [5] (setting [7]); 99% (active) in experiment [5] (setting [8]); 92.5% (active) in experiment [5] (at 50.0 µM). Besides, the growth inhibition in experiment [6] (setting [7]) is 33%; in experiment [6] (setting [8]), 98% (active); in experiment [6] (at 50.0 µM), 86.8% (active).

Take `CCC[CH2][Sn]1([CH2]CCC)[O]C(=O)c2ccc(N)cc2[O]1`: the growth inhibition in experiment [1] (at 50.0 µM) was 87.3% (active); in experiment [2] (at 50.0 µM), 92.5% (active); in experiment [3] (at 50.0 µM), 89.5% (active); in experiment [4] (at 50.0 µM), 89.4% (active); in experiment [5] (at 50.0 µM), 89.1% (active).

On to `O=C(CBr)OCCBr`, for which the growth inhibition in experiment [1] (setting [7]) is 59%; in experiment [1] (setting [8]), 99% (active); in experiment [2] (setting [7]) it was 33%; in experiment [2] (setting [8]), 99% (active); in experiment [3] (setting [7]) it was 73% (active); in experiment [3] (setting [8]), 100% (active). In addition, the growth inhibition in experiment [4] (setting [7]) was 25%; in experiment [4] (setting [8]), 98% (active); in experiment [5] (setting [7]) it was 56%; in experiment [5] (setting [8]), 99% (active); in experiment [6] (setting [7]) it was 29%; in experiment [6] (setting [8]), 98% (active).
